In PubChem BioAssay (NCATS) one finds activity, negative = cell killing data, which are given here for 27 molecules.

“And” between values parts separate entries of the source, which are not always exact repeats. Identical values can stand only once. Inconclusive results are not listed. The source holds several records for some structures; these can differ, active in one and inactive in another. The source made the active and inactive calls. Calls follow the shape of the dose curve; as a rule, active = well fitted inhibition curve with a large enough effect; inconclusive = small, poorly fitted or top-dose-only effect; inactive = flat fitted curve, though single readings scatter.
% is scaled to controls: 0 for no effect and ±100 for the full control effect.

One experiment in a line: Drug repurposing screens with cells derived from glioblastoma tumor samples (AID 1345199). Also: nearly all actives have a fitted effect of over 40% in size. Conditions: GBM patient neurospheres viability, ATP luminescence, 48 h; at 20 µM (top of the series); tumour line C. The method, boiled down:
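Primary testing used CD133+ neurospheres from four GBM patients, seven concentrations, 48 h exposure and ATP-based viability; confirmation added three slower-growing patient lines.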
Take `CN(C)C(=N)N=C(N)N`: the activity, negative = cell killing is -29.3% (inactive).

Turning to `NCCCCCC(=O)O`, the activity, negative = cell killing was 16.3% (inactive).

For the molecule `CS(=O)(=O)Nc1ccc([N+](=O)[O-])cc1Oc1ccccc1`, the activity, negative = cell killing is 19.5% (inactive).

`CN(C)c1nc(N(C)C)nc(N(C)C)n1`: the activity, negative = cell killing is 0.771% (inactive).

For the molecule `Nc1nc2c(ncn2COC(CO)CO)c(=O)[nH]1`, the activity, negative = cell killing was -13.4% (inactive).

Regarding `COc1nc(C)nc(Cl)c1NC1=NCCN1`, the activity, negative = cell killing is -9.78% (inactive).

Turning to `CN1C(C(=O)Nc2ccccn2)=C(O)c2ccccc2S1(=O)=O`, the activity, negative = cell killing is -3.14% (inactive).

Still in this experiment, the particulars now being: GBM patient neurospheres viability, ATP luminescence, 48 h; at 21.2 µM (top of the series); tumour line B.
As to `CN(C)C(=N)N=C(N)N`, the activity, negative = cell killing is -4.74% (inactive).

Regarding `NCCCCCC(=O)O`, the activity, negative = cell killing is -4.6% (inactive).

Regarding `CS(=O)(=O)Nc1ccc([N+](=O)[O-])cc1Oc1ccccc1`, the activity, negative = cell killing was -19.6% (inactive).

As to `CN(C)c1nc(N(C)C)nc(N(C)C)n1`, the activity, negative = cell killing was -14% (inactive).

With `Nc1nc2c(ncn2COC(CO)CO)c(=O)[nH]1`, the activity, negative = cell killing is -13.7% (inactive).

For `COc1nc(C)nc(Cl)c1NC1=NCCN1`, the activity, negative = cell killing is -2.98% (inactive).

Regarding `CN1C(C(=O)Nc2ccccn2)=C(O)c2ccccc2S1(=O)=O`, the activity, negative = cell killing was -6.49% (inactive).

The same experiment, now with this note: GBM patient neurospheres viability, ATP luminescence, 48 h; at 21.2 µM (top of the series); tumour line D.
Consider `CN(C)C(=N)N=C(N)N`, for which the activity, negative = cell killing was -25.1% (inactive).

Consider `NCCCCCC(=O)O`, for which the activity, negative = cell killing is -5.09% (inactive).

`CS(=O)(=O)Nc1ccc([N+](=O)[O-])cc1Oc1ccccc1`: the activity, negative = cell killing is -29.6% (inactive).

With `CN(C)c1nc(N(C)C)nc(N(C)C)n1`, the activity, negative = cell killing was -14.3% (inactive).

As to `Nc1nc2c(ncn2COC(CO)CO)c(=O)[nH]1`, the activity, negative = cell killing was -24.4% (inactive).

Consider `COc1nc(C)nc(Cl)c1NC1=NCCN1`, for which the activity, negative = cell killing is 12.8% (inactive).

As to `CN1C(C(=O)Nc2ccccn2)=C(O)c2ccccc2S1(=O)=O`, the activity, negative = cell killing was 0.702% (inactive).

Staying with this experiment, now noted: GBM patient neurospheres viability, ATP luminescence, 48 h; at 21.3 µM (top of the series); tumour line A.
With `CN(C)C(=N)N=C(N)N`, the activity, negative = cell killing is -0.697% (inactive).

Consider `NCCCCCC(=O)O`, for which the activity, negative = cell killing was -27.1% (inactive).

Regarding `CS(=O)(=O)Nc1ccc([N+](=O)[O-])cc1Oc1ccccc1`, the activity, negative = cell killing was -28.2% (inactive).

For `CN(C)c1nc(N(C)C)nc(N(C)C)n1`, the activity, negative = cell killing was -32% (inactive).

`COc1nc(C)nc(Cl)c1NC1=NCCN1`: the activity, negative = cell killing is -26.5% (inactive).

The experiment is the same for the next values; noted with them: GBM patient neurospheres viability, ATP luminescence, 48 h; at 45.9 µM (top of the series); tumour line B.
On to `CC12CC3CC(C)(C1)CC(N)(C3)C2`, for which the activity, negative = cell killing is 2.01% (inactive).

`Clc1ccc2c(c1)C(N1CCNCC1)=Nc1ccccc1O2`: the activity, negative = cell killing was -27.8% (inactive).

`CCOC(=O)Nc1ccc(NCc2ccc(F)cc2)nc1N`: the activity, negative = cell killing is -10.5% (inactive) and -16.1% (inactive).

In the case of `C[C@H]1c2cccc(O)c2C(O)=C2C(=O)[C@]3(O)C(O)=C(C(N)=O)C(=O)[C@@H](N(C)C)[C@@H]3[C@@H](O)[C@@H]21`, the activity, negative = cell killing was -22.1% (inactive).

As for `Cn1c(=O)c2c(ncn2C)n(C)c1=O`, the activity, negative = cell killing was -15% (inactive).

In the case of `Cn1cnc2c1c(=O)[nH]c(=O)n2C`, the activity, negative = cell killing is 0.295% (inactive).

`CC(C(=O)O)c1cccc(C(=O)c2ccccc2)c1` (centres undefined): the activity, negative = cell killing is -12.8% (inactive).

On to `Nc1ccn([C@H]2CC[C@@H](CO)O2)c(=O)n1`, for which the activity, negative = cell killing was -3.23% (inactive).

With `NS(=O)(=O)c1cc2c(cc1Cl)NCNS2(=O)=O`, the activity, negative = cell killing is -16.5% (inactive).

With `NC(=O)NO`, the activity, negative = cell killing is -13.8% (inactive).

For `CC(C)NCC(O)COc1ccc(CCOCC2CC2)cc1` (centres undefined), the activity, negative = cell killing is -17.4% (inactive).

Regarding `C[C@@H]1CC(=O)NN=C1c1ccc(NN=C(C#N)C#N)cc1`, the activity, negative = cell killing was -23.8% (inactive).

For `CS(=O)(=O)CCNCc1ccc(-c2ccc3ncnc(Nc4ccc(OCc5cccc(F)c5)c(Cl)c4)c3c2)o1`, the activity, negative = cell killing is -6.77% (inactive).

As for `Cc1ccc(-c2cc(C(F)(F)F)nn2-c2ccc(S(N)(=O)=O)cc2)cc1`, the activity, negative = cell killing was 2.4% (inactive).

Take `O=C1N(c2ccccc2)c2ccccc2C1(Cc1ccncc1)Cc1ccncc1`: the activity, negative = cell killing was -5.15% (inactive).

For the molecule `Cc1cnc(C(=O)NCCc2ccc(S(=O)(=O)NC(=O)NC3CCCCC3)cc2)cn1`, the activity, negative = cell killing was -8.45% (inactive).

For the molecule `CCc1cccc2c3c([nH]c12)C(CC)(CC(=O)O)OCC3` (centres undefined), the activity, negative = cell killing was -7.67% (inactive).

As to `O=C1Cc2cc(CCN3CCN(c4nsc5ccccc45)CC3)c(Cl)cc2N1`, the activity, negative = cell killing is -28.8% (inactive).

With `Cc1cn([C@H]2C=C[C@@H](CO)O2)c(=O)[nH]c1=O`, the activity, negative = cell killing is -6.16% (inactive).

As for `CC(C)(C)C(=O)Oc1ccc(S(=O)(=O)Nc2ccccc2C(=O)NCC(=O)O)cc1`, the activity, negative = cell killing is -13.7% (inactive).

The experiment is the same for the next values; noted with them: GBM patient neurospheres viability, ATP luminescence, 48 h; at 45.9 µM (top of the series); tumour line D.
Take `CC12CC3CC(C)(C1)CC(N)(C3)C2`: the activity, negative = cell killing was -1.27% (inactive).

Take `Clc1ccc2c(c1)C(N1CCNCC1)=Nc1ccccc1O2`: the activity, negative = cell killing is -2.29% (inactive).

Regarding `CCOC(=O)Nc1ccc(NCc2ccc(F)cc2)nc1N`, the activity, negative = cell killing was -21.3% (inactive) and 3.4% (inactive).

Turning to `C[C@H]1c2cccc(O)c2C(O)=C2C(=O)[C@]3(O)C(O)=C(C(N)=O)C(=O)[C@@H](N(C)C)[C@@H]3[C@@H](O)[C@@H]21`, the activity, negative = cell killing was -13% (inactive).

As to `Cn1c(=O)c2c(ncn2C)n(C)c1=O`, the activity, negative = cell killing was -11.6% (inactive).

Take `Cn1cnc2c1c(=O)[nH]c(=O)n2C`: the activity, negative = cell killing is -15.5% (inactive).

Take `CC(C(=O)O)c1cccc(C(=O)c2ccccc2)c1` (centres undefined): the activity, negative = cell killing is -8.28% (inactive).

Consider `Nc1ccn([C@H]2CC[C@@H](CO)O2)c(=O)n1`, for which the activity, negative = cell killing was -22.8% (inactive).

As for `NS(=O)(=O)c1cc2c(cc1Cl)NCNS2(=O)=O`, the activity, negative = cell killing was -0.301% (inactive).

Consider `NC(=O)NO`, for which the activity, negative = cell killing was -5.79% (inactive).

As for `CC(C)NCC(O)COc1ccc(CCOCC2CC2)cc1` (centres undefined), the activity, negative = cell killing was -21.3% (inactive).

Regarding `CS(=O)(=O)CCNCc1ccc(-c2ccc3ncnc(Nc4ccc(OCc5cccc(F)c5)c(Cl)c4)c3c2)o1`, the activity, negative = cell killing was -7.21% (inactive).

As to `O=C1N(c2ccccc2)c2ccccc2C1(Cc1ccncc1)Cc1ccncc1`, the activity, negative = cell killing was -2.7% (inactive).

As to `Cc1cnc(C(=O)NCCc2ccc(S(=O)(=O)NC(=O)NC3CCCCC3)cc2)cn1`, the activity, negative = cell killing is -17.1% (inactive).

Turning to `CCc1cccc2c3c([nH]c12)C(CC)(CC(=O)O)OCC3` (centres undefined), the activity, negative = cell killing was -2.3% (inactive).

Regarding `O=C1Cc2cc(CCN3CCN(c4nsc5ccccc45)CC3)c(Cl)cc2N1`, the activity, negative = cell killing was -18.4% (inactive).

For the molecule `Cc1cn([C@H]2C=C[C@@H](CO)O2)c(=O)[nH]c1=O`, the activity, negative = cell killing is -7.24% (inactive).

For `CC(C)(C)C(=O)Oc1ccc(S(=O)(=O)Nc2ccccc2C(=O)NCC(=O)O)cc1`, the activity, negative = cell killing is -10.4% (inactive).
